Source: PubChem
Keap1 Nrf2 FP – Keap1-Nrf2 (human) interaction inhibition | AID 504523 | Keap1 Kelch-Nrf2 peptide fluorescence polarization, 1536-well | hit rate 0.15% among 340,000 | Q14145 | inhibition, % at 9.4 µM; in the data active = inhibition above about 12%;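 also: human Keap1 Kelch domain with fluorescein labeled Nrf2 9mer peptide probe; higher means more block of Keap1 binding to Nrf2 peptide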
LANA DNA inh – KSHV C-LANA DNA binding inhibition; MBP-C-LANA/FAM-LBS DNA binding, fluorescence polarization; inhibition, % at 9 µM; hit rate 0.078% among 340,000; AID 504423;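 active = highest replicate inhibition at or above 60% at 9 µM, even if other replicates fall short; inactive = all replicates below 60% inhibition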
LANA-H2A inh – blocks KSHV LANA binding to histone H2A/H2B. cell-free LANA-H2A/H2B peptide, fluorescence polarization. inhibition, % (test concentration not listed). hit rate 0.6% among 320,000. AID 2629; in the data active = inhibition mostly above about 10%, no sharp cut-off; inactive = mostly below about 6.7%
EBV gp42 inh – EBV gp42 inhibition | Fluorescence polarization binding assay, mP read-out | hit rate 0.42% among 220,000 | AID 1085 | Q1HVG2 | inhibition, % (tested at 21.74 µM); in the data active = inhibition above about 50%
Target sequence (Q1HVG2 whole entry, looked up): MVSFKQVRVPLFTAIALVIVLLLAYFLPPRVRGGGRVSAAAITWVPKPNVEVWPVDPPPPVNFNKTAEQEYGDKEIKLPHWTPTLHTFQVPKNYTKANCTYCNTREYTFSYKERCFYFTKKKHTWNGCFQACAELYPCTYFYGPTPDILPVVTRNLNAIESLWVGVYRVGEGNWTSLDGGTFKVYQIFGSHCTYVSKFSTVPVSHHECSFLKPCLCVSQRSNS
eLon inh – inhibitors of E. coli Lon protease. P0A9M0. purified E. coli Lon protease, fluorescence polarization. hit rate 0.42% among 360,000. AID 602123. inhibition, % at 7.94 µM; in the data active = inhibition above about 13%, passing the limit was not always enough
GLD-1 TGE inh – GLD-1-TGE RNA interaction inhibition (C. elegans) | Q17339 | purified GLD-1 + fluorescein TGE RNA, fluorescence polarization | inhibition, % at 5.96 µM | hit rate 0.44% among 320,000;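 active = percent inhibition above a per-plate cutoff, the plate mean of test compounds plus 3 SD, cut at about 30% in these data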
Target sequence (Q17339 whole entry, looked up): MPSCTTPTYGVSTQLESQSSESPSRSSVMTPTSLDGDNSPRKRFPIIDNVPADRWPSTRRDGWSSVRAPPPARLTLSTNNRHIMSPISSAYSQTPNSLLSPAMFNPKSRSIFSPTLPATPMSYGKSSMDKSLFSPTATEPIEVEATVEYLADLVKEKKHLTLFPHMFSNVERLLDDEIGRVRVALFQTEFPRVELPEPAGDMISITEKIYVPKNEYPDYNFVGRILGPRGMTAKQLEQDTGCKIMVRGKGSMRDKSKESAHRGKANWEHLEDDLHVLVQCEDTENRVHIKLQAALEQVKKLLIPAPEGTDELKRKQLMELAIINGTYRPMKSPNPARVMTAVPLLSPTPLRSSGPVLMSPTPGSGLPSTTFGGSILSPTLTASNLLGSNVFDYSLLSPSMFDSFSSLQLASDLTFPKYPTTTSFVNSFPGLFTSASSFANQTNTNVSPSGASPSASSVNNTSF
GLD1 RNA confirm – GLD-1 TGE RNA interaction inhibition, confirmation; shares compounds with GLD-1 TGE inh; GLD-1/FL-TGE RNA fluorescence polarization, biochemical; inhibition, % at 5.96 µM; hit rate 10% among 550;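 active = average inhibition across triplicates above the hit cutoff set in the primary screen, cut at about 32% in these data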
Large screens that a line does not name were inactive (follow-up assays come after a bar, where shown). Sampled rows, rich in hits. Any-hit rate of the full collection: about 1.5%.

COC(=O)c1ccc2nc(C3CCCCC3)c(Cc3ccc(OC)cc3C)n2c1	none (no result: Keap1 Nrf2 FP, LANA DNA inh, LANA-H2A inh, EBV gp42 inh, GLD-1 TGE inh)
Fc1ccc(Br)cc1C1C=C(c2cccnc2)Nc2ncnn21 (stereo unspecified)	GLD-1 TGE inh 34.1 | GLD1 RNA confirm inactive
CCOC(=O)/C(C#N)=C(/C)c1ccc(OC)cc1	none
Cc1cc2cc(CNC(=O)C(C)Oc3ccccc3)ccc2n1C (stereo unspecified)	GLD-1 TGE inh 57 | GLD1 RNA confirm inactive
N#Cc1cnc(SCC(=O)N2CCCCC2)nc1N	none (no result: EBV gp42 inh)
COc1ccc(NS(=O)(=O)c2ccc3c(c2)NC(=O)CO3)c(OC)c1	none (no result: EBV gp42 inh)
Cc1cc2nc(/C=C/c3nc4cc(C)c(C)cc4[nH]3)[nH]c2cc1C	none
CCCCSc1ccc(NC(=O)c2cccnc2)cc1	GLD-1 TGE inh 41 | GLD1 RNA confirm inactive
CCOC(=O)C1CCCCN1S(=O)(=O)c1cc2c(cc1C)NC(=O)CO2 (stereo unspecified)	none (no result: LANA-H2A inh, EBV gp42 inh)
CCOC(=O)C1=C(C)NC(C)=C(C(=O)OCC)C1C(=O)OCC(N)=O	GLD-1 TGE inh 57 | GLD1 RNA confirm inactive
COc1ccc(OC)c(-c2cc(C(=O)Nc3ccccc3C(N)=O)c3ccccc3n2)c1	GLD-1 TGE inh 33.5 (no result: Keap1 Nrf2 FP, LANA DNA inh, EBV gp42 inh) | GLD1 RNA confirm inactive
Oc1ccc(/C=N/Nc2cc(N3CCCC3)nc(N3CCCC3)n2)cc1	GLD-1 TGE inh 39 | GLD1 RNA confirm 38
O=C(O)/C=C\c1cc2c(cc1[N+](=O)[O-])OCO2	none
CC1CCC(C(C)C)C(OC(=O)C2=C3c4ccccc4S(=O)(=O)N3CC2)C1 (stereo unspecified)	GLD-1 TGE inh 49 | GLD1 RNA confirm inactive
CCCCN(C(C)=O)c1c(CC)nc2ccc(C(=O)NCCOc3ccc(OC)cc3)cn12	none (no result: Keap1 Nrf2 FP, LANA DNA inh, LANA-H2A inh, EBV gp42 inh, GLD-1 TGE inh)
COc1ccc(OC)c(Nc2cc3ccccc3c(=O)[nH]2)c1	GLD-1 TGE inh 42 (no result: EBV gp42 inh) | GLD1 RNA confirm inactive
COc1cccc(C2C=C(c3ccc(OC)cc3OC)Nc3nnnn32)c1 (stereo unspecified)	GLD-1 TGE inh 39 | GLD1 RNA confirm inactive
COc1ccc(OC)c(C(=O)N(C)C2CCCN(Cc3ccccc3F)C2)c1 (stereo unspecified)	GLD-1 TGE inh 39 (no result: EBV gp42 inh) | GLD1 RNA confirm inactive
CCN1CCN(Cc2ccc(NC(=O)c3ccc(C)c(NC(=O)c4nccn4C)c3)cc2C(F)(F)F)CC1	none
CC(C)(C)OC(=O)N[C@@H](Cc1ccccc1)C(=O)N1CCC(C(=O)NCC(=O)O)CC1	none (no result: EBV gp42 inh)
CCOC(=O)/C=C/C(=O)NNC(=O)c1ccccc1Cl	none
CCOC(=O)CC1=C(C(=O)OCC)C(c2ccc(C)o2)C(C#N)=C(N)O1 (stereo unspecified)	GLD-1 TGE inh 34 | GLD1 RNA confirm inactive
COc1ccccc1NS(=O)(=O)c1ccc(C)c(C(=O)NCC(c2cccs2)N2CCOCC2)c1 (stereo unspecified)	none (no result: LANA-H2A inh, EBV gp42 inh, GLD-1 TGE inh)
COc1ccc(CN2C(=O)CN=C2Nc2cc(C)ccc2C)cc1	GLD-1 TGE inh 32.5 | GLD1 RNA confirm inactive
C#CCN(C[C@@H]1[C@@H](OC(=O)NCc2ccccc2F)[C@@H](OC(=O)NCc2ccccc2F)Cn2c(=O)ccc(=O)n21)S(=O)(=O)c1ccc(C)cc1	none (no result: Keap1 Nrf2 FP, LANA DNA inh, LANA-H2A inh, EBV gp42 inh, GLD-1 TGE inh)
Cc1ccc(C(=O)N/N=C/c2ccc(-c3ccc(Br)cc3[N+](=O)[O-])o2)o1	GLD-1 TGE inh 36 (no result: EBV gp42 inh) | GLD1 RNA confirm 35
CC(=O)Nc1ccc(C(=O)OCC(=O)NCc2cccs2)cc1	none (no result: EBV gp42 inh)
CCOC(=O)c1cc2c(ccn2C)n1CC(=O)N1CCN(c2cccc(C(F)(F)F)c2)CC1	GLD-1 TGE inh 40 | GLD1 RNA confirm 47
CCCN(C(=O)c1c(-c2ccccc2)noc1C)c1c(N)n(Cc2ccccc2)c(=O)[nH]c1=O	none (no result: EBV gp42 inh)
COc1ccc(NC(=O)C(c2ccc(Cl)cc2)C(C)C)cn1 (stereo unspecified)	GLD-1 TGE inh 36.4 (no result: EBV gp42 inh) | GLD1 RNA confirm inactive
O=C(Nc1ccccc1)Nc1ccc(Cl)nc1Cl	GLD-1 TGE inh 36 (no result: EBV gp42 inh) | GLD1 RNA confirm inactive
N#CC(C#N)=C1C=CC=CN1/C(=C\c1ccccc1Cl)C(=O)c1ccccc1	none
O=C(COC(=O)c1ccc(Br)cc1)NCc1ccccc1	GLD-1 TGE inh 41 | GLD1 RNA confirm inactive
O=C(Nc1cccc(Cl)c1)C1=CC=CN2CCS(=O)(=O)N=C12	none (no result: EBV gp42 inh)
CCc1ccccc1N(CC(=O)NC(C)(C)C)C(=O)CCC(=O)Nc1ccccn1	none (no result: EBV gp42 inh)
Cc1cccn2c(=O)c3cc(C#N)c(=NC(=O)c4cccs4)n(CCCOC(C)C)c3nc12	GLD-1 TGE inh 57 | GLD1 RNA confirm inactive
CC1=CC(=O)c2c(O)ccc(O)c2C1=O	LANA-H2A inh 17, EBV gp42 inh 116, GLD-1 TGE inh 75 (no result: Keap1 Nrf2 FP, LANA DNA inh, eLon inh) | GLD1 RNA confirm 33
Cc1ccc(NC(=O)CN2CCN(c3ccccn3)CC2)cc1S(=O)(=O)N(C)C	GLD-1 TGE inh 54.0 | GLD1 RNA confirm inactive
COc1ccccc1C1C2=C(CCCC2=O)N(CC(=O)O)C2=C1C(=O)CCC2	GLD-1 TGE inh 57.5 (no result: EBV gp42 inh) | GLD1 RNA confirm inactive
CCOC(=O)CC1=C(C(=O)OCC)C(c2ccc(OC)cc2OC)C(C#N)=C(N)O1 (stereo unspecified)	GLD-1 TGE inh 35 | GLD1 RNA confirm inactive
COc1ccc(S(=O)(=O)N2CCCCCC2)cc1C(=O)N(C)Cc1cccs1	none (no result: EBV gp42 inh)
CC(=O)Oc1cccc2c1C(=O)c1c(OC(C)=O)cc(C(=O)O)cc1C2=O	GLD-1 TGE inh 51.9 | GLD1 RNA confirm 41.5
CC(C(=O)Nc1ccc(C(=O)O)c(O)c1)N1C(=O)/C(=C\c2ccco2)SC1=S (stereo unspecified)	LANA DNA inh 101, GLD-1 TGE inh 32 (no result: EBV gp42 inh) | GLD1 RNA confirm inactive
Cc1cc(Cl)ccc1C(O)c1ncc(-c2ccccc2Cl)[nH]1 (stereo unspecified)	none (no result: Keap1 Nrf2 FP, LANA DNA inh, LANA-H2A inh, EBV gp42 inh, GLD-1 TGE inh)
COc1ccc(CCN(C)C(=O)COc2ccc(N(C)S(=O)(=O)c3ccc(C)cc3)cc2)cc1OC	none (no result: EBV gp42 inh)
COCCN(C(=O)CSc1nnc(C)n1Cc1ccccc1)c1c(N)n(CC(C)C)c(=O)[nH]c1=O	none
C=CC[C@@H](Cc1ccc(F)cc1)C(=O)OC[C@H]1CCCN1C(=O)[C@H](CC=C)CC(=O)N[C@H](CO)Cc1ccccc1	none (no result: EBV gp42 inh)
O=C(NC(c1ccccc1)c1ccc2ccccc2n1)C1CCN(Cc2ccc(Cl)c(Cl)c2)CC1 (stereo unspecified)	none (no result: Keap1 Nrf2 FP, LANA DNA inh, LANA-H2A inh, EBV gp42 inh, GLD-1 TGE inh)
Cc1occc1C(=O)NNC(=S)Nc1cccc([N+](=O)[O-])c1	none
COc1ccc(NC(=O)c2ccc(OC)c(S(=O)(=O)N3CCCCC3C)c2)cn1 (stereo unspecified)	GLD-1 TGE inh 33 (no result: EBV gp42 inh) | GLD1 RNA confirm inactive
CSc1ccc(CN(C)CC(=O)NC(C)c2ccccc2)cc1 (stereo unspecified)	GLD-1 TGE inh 54 | GLD1 RNA confirm inactive
CCOC(=O)Cn1c(=O)c(-c2cc(Br)ccc2N)nc2ccccc21	EBV gp42 inh 60, GLD-1 TGE inh 37 | GLD1 RNA confirm 50
CC1CN(c2nc3ccccc3cc2-c2ccccc2)CC(C)O1 (stereo unspecified)	none
CSc1c(C#N)c(N)nc2sc(C(=O)c3ccccc3)c(N)c12	GLD-1 TGE inh 33 | GLD1 RNA confirm inactive
CCN(CC)C(=O)c1nc[nH]c1C(=O)O[C@@H](C)c1ccccc1	none (no result: EBV gp42 inh)
Cc1nn2c(NCCCN(C)C)c3c(nc2c1-c1ccccc1)CCCC3	none
